PubChem BioAssay AID588493 (Sanford-Burnham Center for Chemical Genomics, 2011)
The campaign covered roughly 360,000 compounds. About 2,100 (0.58%) were called active. The list comes from a sample in which actives are over-represented; it also holds similar structures and randomly drawn compounds. Unmarked numbers belong to inactive results.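 The calls were made as follows: active = inhibition at 20 µM, scaled to each plate's controls, above about 33% (limit read from the data); inactive = the rest.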

These compounds were tested against 26S proteasome non-ATPase regulatory subunit 14 (Homo sapiens) (UniProt O00487) (assay: inhibition of 26S proteasome subunit Rpn11 – biochemical, fluorescence polarization, uHTS, primary screen (AID 588493)). Settings: human 26S proteasome, Ub4-pepOG fluorescence polarization, at 20 µM, active compounds read high.
26S proteasome non-ATPase regulatory subunit 14 (Homo sapiens), sequence (O00487 whole entry, looked up): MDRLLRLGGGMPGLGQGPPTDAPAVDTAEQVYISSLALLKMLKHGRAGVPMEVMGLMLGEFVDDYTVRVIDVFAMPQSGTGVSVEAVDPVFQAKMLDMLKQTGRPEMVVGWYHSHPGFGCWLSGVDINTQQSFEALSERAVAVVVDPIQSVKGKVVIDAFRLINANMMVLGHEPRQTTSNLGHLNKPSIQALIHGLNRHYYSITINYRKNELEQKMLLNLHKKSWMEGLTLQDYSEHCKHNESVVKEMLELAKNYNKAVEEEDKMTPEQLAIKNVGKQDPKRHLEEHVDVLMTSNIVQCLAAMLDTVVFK

SMILES	inhibition
Fc1cccc(F)c1CN1CCN(Cc2c(F)cccc2F)CC1	-4.8%
O=c1[nH]c(=O)n(Cc2ccccc2)c(O)c1/C=N/Nc1c(F)c(F)c(F)c(F)c1F	41.6% (active)
Cn1c(C(=O)N2CCC(C(=O)N3CCC4(CC3)OCCO4)CC2)cc2sccc21	3.9%
CN(C)C(=O)Oc1ccc2c(c1)O/C(=C\c1ccccc1)C2=O	5.7%
CCc1cccc2c(C#N)cn(CC(=O)N3CCOCC3)c12	-6.2%
CCN1C(=O)C(=Cc2c(C)n(CC(=O)NCC3CCCO3)c3ccccc23)C(=O)N(CC)C1=S (stereo not given)	62% (active)
O=C(N/N=C/c1c(O)n(Cc2ccccc2)c(=O)[nH]c1=O)c1ccccc1	-6.7%
c1cc2c(c(NC3=NCCCS3)c1)CCCC2	3.9%
COc1ccc(C2NCc3ccc4c(c3-n3cccc32)OCO4)cc1OC (stereo not given)	7.6%
Cc1cccc(N2C(=O)NC(=O)/C(=C\c3cnn(-c4ccccc4)c3)C2=O)c1	119% (active)
COC(=O)C1=C(c2ccc(F)cc2OCc2ccccc2)C[C@@H]2CC[C@H]1N2C(=O)NCc1ccc(Cl)cc1	7.7% [20S core pre-blocked with epoxomicin]
O=C(C1CC(=O)N(C2CCCC2)C1)N1CCC2(CC1)OCCO2 (stereo not given)	3.4%
O=c1[nH]c(=O)n(CCc2ccccc2)c(O)c1/C=N/N1CCOCC1	5.5%
COc1ccc(C2C=C(C)Oc3c2c(=O)oc2ccccc32)cc1OC (stereo not given)	6% [20S core pre-blocked with epoxomicin]
Cn1c(O)c(C(=Nc2ccc(F)cc2)c2ccccc2)c(=O)n(C)c1=O	-3.9%
